We go through 99 molecules from PubChem BioAssay AID1578 (Sanford-Burnham Center for Chemical Genomics, 2009).

Molecules are shown by their SMILES. About 3,000 (1%) of roughly 290,000 compounds were called active. Rule as the data show it: active = inhibition mostly above about 36% (no sharp cut-off); inactive = mostly below about 34%. The entries come from a sample that favours actives as a whole.

The term inhibition denotes the change of the read-out against control, counted positive when it falls.

This assay is described as follows: NOD1 signaling inhibitors, primary screen, cell-based, luminescence, uHTS (AID 1578).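 Also: HEK-293T reporter cells stimulated with the NOD1 agonist gamma-tri-DAP.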 The note with it: NOD1-driven NF-kB luciferase reporter cells, at 4 µM, active compounds read high. In general terms: In a reporter assay the amount or activity of a reporter protein is the signal.
Take `N#CCSc1nc2ccccc2c(=O)n1CCC(=O)NCCc1ccccc1`: the inhibition was 32.7% (inactive).
The result for `CC(C)(C)NC(=O)COC(=O)c1ccccc1NC(=O)c1ccco1` reads -42.8% (inactive).
For `CCN(CC)C(=O)c1oc2ccc(S(=O)(=O)N3CCCCCC3)cc2c1C` the value was 20.9% (inactive).
For `CCOC(=O)CNC(c1ccccc1)c1cc(Br)ccc1NC(=O)CCN1CCOCC1` (centres undefined) the value was 69.7% (active).
As to `COc1ccc2cc(C(=O)/C=C/c3cc(OC)c(OC)c(OC)c3)ccc2c1`, the inhibition was 52.7% (inactive).
For `CSc1ccc(NC(=O)Nc2cccn(Cc3ccccc3)c2=O)cc1` the value was 46.6% (inactive).
For `Cc1cccc2nc(-c3ccccc3)nc(N3CCC(O)(c4ccc(Cl)cc4)CC3)c12`, the inhibition was -4.5% (inactive).
For `Cc1nc(-c2ccc(C(=O)Nc3cccc(Br)c3)cc2)cs1` the value was 47.3% (active); for `c1ccc(CN2C3=NCCCN3c3ccccc32)cc1`, -21.5% (inactive); for `COc1cc2ncnc(Nc3cccc(Cl)c3)c2cc1OC`, 45.3% (active).
For `CC(C)NC(=S)N1CCN(Cc2ccc3c(c2)OCO3)CC1` the value was -10.8% (inactive); for `Cc1cc(C)c2nc(NC(=O)c3ccc([N+](=O)[O-])o3)sc2c1`, 37.8% (inactive).
The result for `COP(=O)(OC)C(Nc1ccc(Cl)cc1)c1ccccc1` (centres undefined) reads -7.2% (inactive).
Regarding `COC(=O)c1cc(N=Nc2sc(N)nc2C)cc(C(=O)OC)c1`, the inhibition is -4.7% (inactive).
Regarding `CC(NC(=O)Cn1ncc(Cl)c(Cl)c1=O)C12CC3CC(CC(C3)C1)C2` (centres undefined), the inhibition is 87% (active).
For `NC(=O)c1ccc(NC(=O)c2ccc(CN3CCOCC3)cc2)cc1` the value was -20.3% (inactive).
For `Cc1ccc(-n2c(SCC(=O)N3CCCCC3)nc(O)c(Cc3ccccc3)c2=O)cc1` the value was -18.9% (inactive); for `O=C(N/N=C(\c1ccccc1)c1ccccn1)c1cccc([N+](=O)[O-])c1`, 103% (active); for `O=C1CCCN1S(=O)(=O)c1ccc(F)cc1`, 5.5% (inactive).
For the molecule `CCN(CC)S(=O)(=O)c1ccc2oc(C(=O)NCCCN3CCOCC3)c(C)c2c1`, the inhibition was -9.1% (inactive).
The result for `Cc1cc(-c2ccc([N+](=O)[O-])cc2)nc2ccccc12` reads -26.6% (inactive); that for `CNC(=O)/C=C1\NC(C)(C)Cc2c1ccc1ccccc21`, 14.5% (inactive).
The result for `N=C1SC(CC(=O)Nc2ccc([N+](=O)[O-])cc2)C(=O)N1c1ccccc1` (centres undefined) reads -6.5% (inactive); that for `Cc1cc(=O)oc2c(C)c(OCC(=O)N3CCC(C(=O)O)CC3)ccc12`, -25.2% (inactive).
Turning to `O=c1c2nnn(-c3cccc(F)c3)c2ncn1Cc1ccccn1`, the inhibition is -4.3% (inactive).
For `Cc1ccc(S(=O)(=O)c2cc3c(=O)n4ccccc4nc3n(C)c2=N)cc1C`, the inhibition is -7.1% (inactive).
For `Cc1ccc(C)c(NC(=O)C2CC(O)CN2C(=O)OCc2ccccc2)c1` (centres undefined) the value was 4.8% (inactive); for `O=C(Nc1cccc(S(=O)(=O)Nc2ccccc2F)c1)c1ccc2ccccc2n1`, 33.7% (inactive).
For `CCCNC(=O)C/C(C)=N/NC(=O)COc1ccc(C)cc1Br` the value was 83.4% (active); for `Cc1ccc(S(=O)(=O)NNC(=O)c2ccc(O)cc2)cc1`, -14.1% (inactive).
The result for `O=Nc1ccc(O)c2ncccc12` reads 19.6% (inactive).
`O=C(CCN1C(=O)[C@@H]2Cc3ccccc3CN2C1=O)NCc1ccc(Cl)cc1`: the inhibition is -7.8% (inactive).
Regarding `COc1ccc(-c2csc(NC(=O)c3cccs3)c2C(=O)O)cc1OC`, the inhibition is -46.6% (inactive).
For `O=C(NCc1ccccc1)C1CCCC1` the value was 67.7% (active); for `CCN(CC(=O)NC1CCS(=O)(=O)C1)S(=O)(=O)c1ccc(F)cc1` (centres undefined), 25.9% (inactive).
For `Cc1nnsc1S(=O)(=O)c1ccccc1` the value was -10.8% (inactive); for `COC(=O)c1ccc2nc(-c3cccc(N)c3)cn2c1`, 40.5% (inactive).
The result for `Cc1nn(CCCC(=O)NC(C)c2ccccc2)c(=O)c2nn(-c3ccccc3)c(C)c12` (centres undefined) reads -16.8% (inactive); that for `CC(=O)Nc1cccc(CP(=O)(c2ccccc2)c2ccccc2)c1`, -3.5% (inactive); that for `CCOC(=O)c1ccccc1NC(=O)c1cc2ccccc2o1`, -31.6% (inactive).
Consider `CCCc1nc(SCC(=O)N2CCN(c3ccccc3)CC2)c2c(=O)n(C)c(=O)n(C)c2n1`, for which the inhibition is 9% (inactive).
The result for `CCC(C(=O)NC1CC(C)(C)NC(C)(C)C1)c1ccccc1` (centres undefined) reads -18.7% (inactive); that for `CN(c1ccccc1)S(=O)(=O)c1ccc(Cl)c(C(=O)Nc2ccc(-c3nc4ccccc4[nH]3)cc2)c1`, 4.8% (inactive).
On to `O=C(/C=C/c1ccc(OCCCF)cc1)Nc1ccnc(-c2ccncc2)n1`, for which the inhibition was 89.5% (active).
For `N[C@@H](Cc1cc(I)c(Oc2ccc(O)c(I)c2)c(I)c1)C(=O)O` the value was 14.2% (inactive); for `CCc1nc(SCc2ccccc2C#N)n[nH]1`, -30.4% (inactive).
The result for `CC1CCCN(c2ncnc3c2cnn3-c2ccccc2)C1` (centres undefined) reads 0.1% (inactive); that for `Cc1ccc(NC(=S)N=Nc2c(O)[nH]c3ccccc23)cc1`, 50.7% (active); that for `COc1ccc(-c2nnc(SCC(=O)N3c4ccccc4Sc4ccccc43)o2)cc1`, -16.3% (inactive).
For `CCOC(=O)c1ccc(NC(=O)c2cc(C)nn2-c2ccccc2)cc1` the value was -1.2% (inactive).
Take `Cc1cc(C)c(C#N)c(SCc2cc3c(cc2Cl)OCO3)n1`: the inhibition was 26.9% (inactive).
The result for `COc1ccc(-c2c(C#N)c(N)nc(Sc3ccc(Cl)cc3)c2C#N)cc1` reads -0.6% (inactive); that for `Nc1nonc1-n1nnc(C(=O)N/N=C/c2ccc(OCc3ccccc3)cc2)c1COc1ccc(F)cc1`, -0.6% (inactive).
For `COc1ccc([N+](=O)[O-])cc1NC(=O)CSc1ccc2ccccc2c1` the value was 41.3% (inactive); for `CCOC(=O)N1CCC(NCCNC(=O)c2ccccc2Cl)CC1`, 9.8% (inactive); for `O=C(O)Cc1sc(-c2ccccc2Cl)nc1-c1ccccc1`, 44% (active).
For `COc1nc(NC(C)(C)C)nc(Oc2ccc(=O)n(-c3ccccc3)n2)n1` the value was -3.3% (inactive); for `CCC1CCCCN1S(=O)(=O)c1ccc(NC(=O)c2cccnc2)cc1` (centres undefined), 30.5% (inactive); for `Cc1ccccc1N(C(=O)c1ccccn1)C(C(=O)NCc1ccccc1)c1ccncc1` (centres undefined), -21.2% (inactive).
Regarding `CCCC(=O)C1=C(O)C(C(=O)OC)C(C)(C)CC1=Nc1cccc([N+](=O)[O-])c1` (centres undefined), the inhibition is -12.8% (inactive).
For `c1ccc(CCSc2ncnc3nc[nH]c23)cc1` the value was -1.6% (inactive); for `Cc1cccn2cc(-c3cc4ccccc4oc3=O)nc12`, -21.9% (inactive).
The result for `CC(C)n1c(=O)n(CC(=O)NCC2CCCO2)c(=O)c2c3c(sc21)COC(C)(C)C3` (centres undefined) reads -14% (inactive).
Turning to `COc1ccc(C(CNC(=O)COc2ccc(C)c(C)c2)N2CCCCC2)cc1` (centres undefined), the inhibition is 10.5% (inactive).
The result for `COc1ccc(C(=O)NNC(=O)Nc2ccc(Cl)cc2)cc1` reads 91.6% (active); that for `Cc1nc2cc(NS(=O)(=O)c3cccc4cccnc34)ccc2s1`, -11.7% (inactive).
For `COc1ccc(-c2nn(CC(=O)Nc3ccc(Cl)c(Cl)c3)c(=O)c3ccccc23)cc1` the value was 15.6% (inactive); for `NC(=S)NNc1ccnc2cc(Cl)ccc12`, -8.6% (inactive).
The result for `Cc1ccc2nc(NC(=O)c3ccccn3)sc2c1` reads 109% (active); that for `C/C(Nc1ccccc1)=C(/C#N)C(N)=O`, -14.6% (inactive); that for `Cc1ccc(S(=O)(=O)NCc2ccc(C(=O)N3CCCC3)cc2)cc1`, -46% (inactive).
In the case of `COc1cccc(-n2nnc3c(=O)n(CC(=O)N4CCCCC4)cnc32)c1`, the inhibition is -13.7% (inactive).
The result for `O=[N+]([O-])c1cc(Cc2ccccc2)cc(C=Nc2ccc(N3CCOCC3)cc2)c1O` reads 34% (inactive).
Turning to `O=C(Nc1ncc([N+](=O)[O-])s1)c1ccc2c(c1)OCO2`, the inhibition is 69% (active).
As for `COc1ccc2cc3cc(C(=O)NCCC(C)C)oc3nc2c1`, the inhibition is -9.5% (inactive).
Turning to `CCCCNC(=O)Cn1c(-c2ccc(OC)cc2)noc1=O`, the inhibition is -2.3% (inactive).
The result for `Cc1cc(C)c(C#N)c(SCC(=O)N2CCCCC2)n1` reads -5.5% (inactive); that for `COc1cccc(CNS(=O)(=O)c2ccc3c(c2)CC(C)N3C(=O)C2CC2)c1` (centres undefined), 11.6% (inactive); that for `Nc1c(Cl)ncnc1N/N=C/c1ccc2ccccc2n1`, 109% (active).
For `O=C1C(Cl)=C(NCCCO)C(=O)c2ccccc21` the value was -20.7% (inactive).
For `COc1ccc(C2C(C#N)=C(N)OC3=C2C(=O)CCC3)cc1Cn1nc(C)c([N+](=O)[O-])c1C` (centres undefined) the value was -8.7% (inactive); for `Cn1c(O)c(C2=c3ccccc3=NC2=O)[nH]c1=S`, 7.1% (inactive).
As for `O=C1CN(C(=O)NCC(=O)N[C@H](Cc2ccccc2)C(=O)O)c2ccccc2N1`, the inhibition is -34.2% (inactive).
For `CN(C)CCCN(Cc1cc2cc3c(cc2[nH]c1=O)OCO3)C(=S)Nc1ccccc1` the value was -23.7% (inactive); for `Cc1nc(Cl)c(C(=O)NCc2ccccc2)c(C)c1Cl`, -37.4% (inactive); for `COc1ccc(NC(=O)NNC(=O)c2ccc(-c3ccccc3)cc2)cc1`, -26.8% (inactive).
Take `CC[n+]1c(/C=C2/C=C(C)CC(C)(C)C2)sc2ccc(OC)cc21`: the inhibition was 77.4% (active).
The result for `CCC1=Nc2cc(C(=O)NCC3CCCO3)ccc2Sc2ccc(Cl)cc21` (centres undefined) reads 1% (inactive); that for `CCc1cccc(NC(=O)c2cnn(-c3ccccc3)c2C)c1`, -1.5% (inactive); that for `CC(C)c1nc2sc3c(NCc4ccco4)ncnc3c2c2c1COC(C)(C)C2`, 64% (active).
Turning to `O=C(NCc1ccccc1)C1CCC(CNS(=O)(=O)c2cccs2)CC1` (centres undefined), the inhibition is -1.7% (inactive).
For the molecule `COC(=O)N/N=C/c1cn(CCCOc2ccccc2)c2ccccc12`, the inhibition was 25.7% (inactive).
For `COc1ccc(C(C)=O)cc1CC(=O)Nc1ccccc1-c1ccccc1` the value was -4.6% (inactive).
The result for `O=C1c2cccc3cccc(c23)C(=O)N1Cc1ccccc1` reads -16.9% (inactive); that for `CCCn1nc([N+](=O)[O-])c(C(C#N)c2nc3ccccc3s2)c(Cl)c1=O` (centres undefined), 63.6% (inactive); that for `Cc1cccc(C=Nc2ccc3c4c(cccc24)CC3)c1O`, -17.9% (inactive).
Take `S=C(N/N=C/c1ccc(Cl)cc1)N1CCOCC1`: the inhibition is 63.9% (active).
For `O=C(c1ccc(Cn2c(=O)[nH]c3ccccc3c2=O)cc1)N1CCN(c2ccccn2)CC1` the value was -8.3% (inactive); for `CCn1c2c(c3cc(Br)ccc31)CCC/C2=N\O`, 15.3% (inactive).
